# Source: PubChem (National Center for Advancing Translational Sciences (NCATS))
# A selection: hits, their analogues and other compounds. The true share with any hit is near 18%.
# DT40 TDP1 CPT: qHTS for Inhibitors of human tyrosyl-DNA phosphodiesterase 1 (TDP1): qHTS in cells in presence of CPT. chicken DT40 Tdp1-/-;hTDP1 cells + 20 nM CPT, ATP luminescence, 48 h. Potency, µM (highest dose often 46.2 µM), inactives show at the top dose activity change, negative = growth inhibition, actives largely listed as inhibitors. 12% of 420,000 active; note: potency is the fitted concentration of half-maximal effect; nearly all actives have a fitted effect of over 55% in size
#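 Chicken DT40 Tdp1-/- cells complemented with human TDP1, 400 cells/well, exposed to compounds plus 20 nM camptothecin for at least 48 h at 37 C; viability read as ATP content by CellTiter-Glo luminescence.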
# DT40 TDP1 no CPT: qHTS for Inhibitors of human tyrosyl-DNA phosphodiesterase 1 (TDP1): qHTS in cells in absence of CPT; DT40 Tdp1-/- hTDP1 cells, no CPT, ATP luminescence, 48 h; Potency, µM (series often up to 46.2 µM), inactives show at the highest dose activity change, negative = growth inhibition, most hits filed as inhibitors; 15% of 420,000 active; note: potency is the fitted concentration of half-maximal effect; nearly all actives have a fitted effect of over 55% in size
#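 Cells were dispensed at 400 per well, compounds added by pin tool, plates incubated ≥48 hr at 37 °C, then CellTiter-Glo added for 30 min at room temperature before luminescence reading. Line: DT40 Tdp1-/- complemented with hTDP1; camptothecin omitted.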
# Six1-Eya2 blk: qHTS Assay for Inhibitors of the Six1/Eya2 Interaction | Homeobox protein SIX1 (Homo sapiens) + Protein phosphatase EYA2 (Homo sapiens), … | AlphaScreen GST-Six1/His-Eya2 binding, biochemical; stronger effect = lower value | activity change, % (concentration not given with the values) | 0.56% of 360,000 active; in the data active = activity change below about -65%; inconclusive = mostly about -30% to -63%
#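 Six1/Eya2 binding was read as AlphaScreen signal after compounds were pinned into GST-Six1 plus His-tagged Eya2 (5X stock 250/500 nM) in pH 8.0 Tris/NaCl/TCEP buffer, beads added, then incubated 1 h, 37 C, dark.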
# IL-1B inflam inh: qHTS for Inhibitors of Inflammasome Signaling: IL-1-beta AlphaLISA Primary Screen; 4.7% of 360,000 active; activity change, % at 57.5 µM; THP-1 LPS/ATP IL-1B secretion, AlphaLISA, 16 h; stronger effect = lower value; AID 743279, 2014; in the data active = activity change below about -50%; inconclusive = mostly about -30% to -49%
#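 Secreted IL-1B measured by AlphaLISA bead assay after 16 h compound exposure of THP-1 cells; compounds (final up to 57.5 uM) added 1 h before LPS (250 ng/mL) and ATP (1.25 mM) stimulation; lower signal means less secretion.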
# CtBP-E1A blk: qHTS Assay for Inhibitors of the CtBP/E1A Interaction | AlphaScreen GST-E1A/His-CtBP binding, 1536-well; stronger effect = lower value | activity change, % (test concentration not listed) | 0.49% of 340,000 active; in the data active = activity change below about -65%; inconclusive = mostly about -30% to -63%
#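 Protein mix (5X: 125 nM each GST-E1A, His-CtBP) was incubated with pinned compound 2 h at 37 deg C in dark, in 50 mM Tris pH 8.0 buffer with 300 mM NaCl. Glutathione donor and nickel acceptor beads followed; AlphaScreen signal read after 1 h.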
# TDP1 block: qHTS Assay for Inhibitors of Tyrosyl-DNA Phosphodiesterase (TDP1); Potency, µM (doses to about 130 µM), without a hit: top-dose activity change, negative = inhibition, usual class: inhibitors; AID 485290, 2010; 0.28% of 350,000 active; recombinant TDP1, AlphaScreen DNA substrate cleavage; Tyrosyl-DNA phosphodiesterase 1 (Homo sapiens), Q9NUW8; note: potency is the fitted concentration of half-maximal effect; nearly all actives have a fitted effect of over 40% in size
#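 Here, a 5' biotin and 3' phosphotyrosine-FITC DNA oligonucleotide reports Tdp1 activity: intact substrate bridges AlphaScreen beads, while cleavage leaves a 3' phosphate and drops signal. All incubations at room temperature.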
# Active calls of the source: *; ? = inconclusive; . = no result shown; [ ] = another dose, or the depositor's remark. Unless noted, calls come from the whole dose curve; as a rule, active = well fitted curve in the direction sought with a large enough effect; inconclusive = small, poorly fitted or top-dose-only effect, or another doubt; inactive = no such curve, though single readings can be large; an effect the other way counts as inactive or inconclusive. % is set by controls: 0 for no effect and ±100 for the full control effect.
SMILES,DT40 TDP1 CPT,DT40 TDP1 no CPT,Six1-Eya2 blk,IL-1B inflam inh,CtBP-E1A blk,TDP1 block
COc1ccc(C#Cc2ccc3c(c2)O[C@H](CN(C)C(C)=O)[C@H](C)CN([C@@H](C)CO)S3(=O)=O)cc1,23µM*,15µM*,14,22,4,.
Cc1ccccc1-n1nc(C)c2c1NC(=O)CSC2c1ccccc1C(F)(F)F (centres undefined),26µM*,?,.,.,.,-3%
C/C=C1\NC(=O)[C@H](C)NC(=O)[C@@H](NC(=O)[C@H](Cc2ccc(O)cc2)NC(=O)[C@@H](NC(=O)/C(C)=C/C)C(C)C)[C@@H](C)OC(=O)[C@H](CCCc2ccc(O)cc2)NC(=O)[C@@H](CCC(=O)O)NC1=O,1%,1%,1,18,1,.
Cc1ccc(CNCc2c(C(=O)O)n(Cc3ccccc3C)c3cc(C)ccc23)cc1,?,7.3µM*,.,.,.,6%
COC(=O)C1=C(c2ccc(OC)c(OC)c2)C[C@@H]2CC[C@H]1N2C(=O)NCc1ccc(F)cc1,-28%,-28%,-1,15,3,2%
CCCCCCC(C)(C)c1ccc([C@@H]2C[C@H](O)CC[C@@H]2CCCO)c(O)c1,19µM*,3µM*,.,.,.,20%[56.1 µM]
COc1ccc(CNC(=O)C2CCN(C(=O)c3cnn(-c4ccccc4)c3-n3cccc3)CC2)cc1,16µM*,6.5µM*,.,.,.,3%
COC(=O)C1=C(c2ccc(OC(F)(F)F)cc2)C[C@@H]2CC[C@H]1N2C(=O)NCc1cccc2ccccc12,?,?,21,-71*,0,0%
CNS(=O)(=O)c1cc(NC(=O)c2cccc3cccnc23)ccc1C,23µM*,21µM*,?,?,-20,7%
Cc1ccc(-n2c(/C=C\c3ccc(F)cc3)nc3ccccc3c2=O)cc1Cl,15µM*,16µM*,.,.,.,5%
CCNC(=O)C1CCCN(Cc2ccc3ccccc3c2Br)CC1 (centres undefined),?,?,-1,-2,5,.
C[n+]1c(-c2ccccc2)cc(-c2ccc(O)cc2)cc1-c1ccccc1,18µM*,21µM*,12,?,1,-1%
ClCC1C(CCl)C2(Cl)C(Cl)=C(Cl)C1(Cl)C2(Cl)Cl (centres undefined),.,.,.,.,.,21%
CCCC(=O)C1C(=O)NC(=O)NC1=O,3%,-1%,8,7,0,0%
